Measured values taken from PubChem BioAssay (NCATS).
Inconclusive results are not listed. The source made the active and inactive calls. Calls follow the shape of the dose curve; as a rule, active = well fitted inhibition curve with a large enough effect; inconclusive = small, poorly fitted or top-dose-only effect; inactive = no such curve, though single readings can be large or run the other way. Where a SMILES comes first, the peptide text is derived from it. [ ]: non-standard residue; d: D form. Hyp = O=C(O)[CH]1C[CH](O)CN1; Phe(ol) = N[CH](CO)Cc1ccccc1; Iva = CC[C](C)(N)C(=O)O; Aib = CC(C)(N)C(=O)O

test system: Zika virus NS2B-NS3 protease (linked construct); test: Primary screen NINDS Rhodamine qHTS for Zika virus inhibitors (AID 1347160); conditions: purified NS2B-NS3 protease, Rhodamine110 substrate fluorescence; series mostly up to 57.1 µM; activity change, negative = inhibition: at the top concentration; also: nearly all actives have a fitted effect of over 55% in size
Text: Avindra Nath, Ph.D., National Institute of Neurological Disorders and Stroke (NINDS), Bethesda, MD
Radhakrishnan Padmanabhan, Ph.D., Georgetown University (GU), Washington D.C.
Zika Virus causes congenital defects, including microcephaly and is associated with Guillain-Barre syndrome, eningoencephalitis and myelitis in infected adult. […] Using a target-based approach, we hope to establish a screening paradigm to uncover novel, cell-active NS2B-NS3 protease (Zika Virus) specific inhibitors from NCATS' collection of small molecules using qHTS.
Four assay panel was created to identify potential Zika Virus inhibitors. Namely, (1) GU unlinked NS2B-NS3 AMC tagged protease qHTS, (2) GU unlinked NS2B-NS3 Rhodamine tagged protease qHTS, (3) NINDS linked NS2B-NS3 AMC tagged protease qHTS, (4) NINDS linked NS2B-NS3 Rhodamine tagged protease qHTS. Active compounds were re-acquired and re-screened to confirm inhibition. Inhibitors were further screened against various confirmatory and counterscreens in dose response format.
Early Translation Branch (ETB)
National Center for Advancing Translational Sciences (NCATS), Rockville, MD
National Institute of Health (NIH), Bethesda, Maryland
For the linked assay, Nath lab (NINDS) provided the purified linked NS2B-NS3 protease which is consists of hydrophilic domain of NS2B linked to the NS3 protease domain by a flexible (-[…]-) linker. Control compound aprotinin is obtained from Thermo Scientific (#78432; Waltham, Massachusetts). Rhodamine110 substrate ([N-Cbz]-Nle-Lys-Arg-Arg-Rhod110-Arg-Arg-Lys-Nle-[N-Cbz]) was purchased from either Genscript or Bachem.
1536-well Protease (Rhodamine110 Substrate) Assay:
Briefly, 3 microL of enzyme (25 nM final concentration), in assay buffer (10 mM Tris-HCl pH 8.0 with 0.01% Tween 20) were dispensed into a 1,536-well solid-bottom black plate (Greiner Bio One, Monroe, NC). Twenty-three nL of compounds (final concentration range 7.28 nM to 114 microM) or control Aprotinin (final concentration range 3.47 nM to 114 microM) were transferred via Wako Pin-tool (Wako Automation, Richmond, VA). Samples were incubated (room temperature, protected from light) for 15 minutes followed by a 1 microL Rhodamine110 substrate addition (1.5 microM final concentration). Plates were then immediately read on a ViewLux High-throughput CCD imager (PerkinElmer, Waltham, MA) equipped with FITC fluorescence optics (480(20) nm excitation, 540(25) nm emission), then incubated (room temperature, protected from light) for 15 minutes (~15% conversion). The change in fluorescence intensity over the 15-minute reaction period was normalized against no-inhibitor and no-enzyme controls and the resulting percent inhibition data were fitted to a 4-parameter Hill equation. Aprotinin was used as intraplate control.
% is scaled to controls: 0 for no effect and ±100 for the full control effect; potency is read from the fitted curve at half-maximal effect.

Row | SMILES | activity change, negative = inhibition | outcome | Potency
1 | O=C(Nc1nc2ccc([N+](=O)[O-])cc2s1)C1CCCCC1 | -1.42% (inactive) |  | 
2 | COc1cccc(CN(C(=O)CC(C)(C)C)[C@H]2C[C@H](C(=O)N3CCNCC3)N(Cc3ccc4c(c3)OCO4)C2)c1 | 9.37% (inactive) |  | 
3 | O=C(c1ccc(F)cc1)N1CCCC(c2nc(-c3ccc(F)cc3)no2)C1 (stereo not given) |  | inactive | 
4 | C#CC(=O)N(c1ccc(OC)cc1OC)C(C(=O)NCC(=O)OCC)c1cccs1 (stereo not given) | 17.7% (inactive) |  | 
5 | CCC(C)(NC(=O)C(CCC(N)=O)NC(=O)C1CC(O)CN1C(=O)C(C)(C)NC(=O)C(C)(C)NC(=O)C(CC(C)C)NC(=O)CNC(=O)C(NC(=O)C(C)(C)NC(=O)C(C)(C)NC(=O)C(C)(C)NC(=O)C(Cc1ccccc1)NC(C)=O)C(C)C)C(=O)N1CC(O)CC1C(=O)NC(C)(C)C(=O)NC(CO)Cc1ccccc1 (stereo not given) (Ac-F[Aib][Aib][Aib]VGL[Aib][Aib][Hyp]Q[Iva][Hyp][Aib][Phe(ol)]; configuration not given here) |  | inactive [at 10.7 µM] | 
6 | NS(=O)(=O)c1ccc(N2CCN(CC[C@@H]3OCCc4ccccc43)CC2)cc1 | -1.84% (inactive) |  | 
7 | CC(C)(C[C@@](O)(Cc1cc2ccncc2[nH]1)C(F)(F)F)c1cc(F)ccc1O | 49.5% (inactive) |  | 
8 | O=c1[nH]c([C@@H]2CCCN2)nc2c1oc1ccc(Cl)cc12 |  | inactive | 
9 | COC(C)(C)CCn1nc(Nc2c(C)cccc2C)c2cnc(Nc3ccc(OCCN4CCCC4)c(F)c3)nc21 | 118% (inactive) |  | 
10 | CC1(C)OC[C@H](NC(=O)Nc2ccc(Br)cc2Br)[C@H](c2ccccc2)O1 | 20.1% (inactive) |  | 
11 | Cc1csc(N(C(=O)CSc2ccc(-c3ccccc3)nn2)C2CC2)n1 | -4.84% (inactive) |  | 
12 | COc1ccc2cc3c(NC(=O)c4ccco4)nn(C)c3nc2c1 |  | inactive | 
13 | CC(=O)O[C@@H]1CC[C@@]2(C)C(CC[C@]3(C)C2[C@H](O)C=C2[C@H]4[C@@H](C)[C@H](C)CC[C@]4(C)CC[C@]23C)[C@@]1(C)C(=O)O (stereo not given in full) |  |  | 11.2 µM (active)
14 | O=C1COc2nccc(-c3ccccc3F)c2CN1Cc1cc(C(F)(F)F)cc(C(F)(F)F)c1 | -18.5% (inactive) |  | 
15 | CC(C)C[C@@H](N)C(=O)N[C@H]1C(=O)N[C@@H](CC(N)=O)C(=O)N[C@H]2C(=O)N[C@H]3C(=O)N[C@H](C(=O)N[C@H](C(=O)O)c4cc(O)cc(O)c4-c4cc3ccc4O)[C@H](O)c3ccc(c(Cl)c3)Oc3cc2cc(c3O[C@@H]2O[C@H](CO)[C@@H](O)[C@H](O)[C@H]2O[C@H]2C[C@](C)(N)[C@H](O)[C@H](C)O2)Oc2ccc(cc2Cl)[C@H]1O | -3.66% [at 33.1 µM] (inactive) |  | 
16 | CC(C)=CCC/C(C)=C/COCC1OC(n2ccc(=O)[nH]c2=O)C(O)C1O (stereo not given) |  | inactive [at 33.1 µM] | 
17 | CCC(=C(c1ccc(OCCN2CCCC2)cc1)c1ccc(OCCN2CCCC2)cc1)c1ccccc1 |  | inactive; activator | 
18 | COc1ccc([C@H](Cc2ccncc2)c2ccccc2)cc1OC1CCCC1 | 24.9% (inactive) |  | 
19 | CCOc1ccc(-n2c(C(C)N(Cc3cccnc3)C(=O)Cc3ccc(F)c(C(F)(F)F)c3)nc3ncccc3c2=O)cc1 (stereo not given) | -7.96% (inactive) |  | 
20 | CC1=C(C(=O)OC2CCCCC2)C(c2ccc([N+](=O)[O-])cc2)C2=C(CC(C)(C)CC2=O)N1 (stereo not given) |  |  | 31.6 µM (active)

Row | SMILES | activity change, negative = inhibition | outcome | Potency
21 | C/C=C\NC(=O)C1NC(=O)C(CC(N)=O)NC(=O)C(NC(=O)C(=O)C(C)CC)Cc2ccc(O)c(c2)-c2cccc3c2NC(=O)C3(O)C1O (stereo not given) | 29.7% [at 15.1 µM] (inactive) |  | 
22 | CC(=O)Nc1cccc(Nc2ncnc(N3CCC(OCc4ccc(OC(F)(F)F)cc4)CC3)n2)c1C | 3.37% (inactive) |  | 
23 | C=C(C)[C@@H]1CC=C(COC(=O)NC(=O)c2ncn3c(=O)n(C)nnc23)CC1 | 14.8% (inactive) |  | 
24 | O=[N+]([O-])c1cn2c(n1)OC[C@@H](OCc1ccc(-c3ccc(OC(F)(F)F)cc3)nc1)C2 | 11.4% (inactive) |  | 
25 | Cn1ncc(Cl)c1-c1cc(C(=O)N[C@H](CN)Cc2ccc(F)c(F)c2)sc1Cl | 338% (inactive) |  | 
26 | CCC/C=C/C(=O)O[C@H]1CC(C)(C)CC2[C@@]13[C@H](O)C[C@]1(C)[C@@]2(CCC2[C@@]4(C)CC[C@H](O[C@@H]5O[C@H](C(=O)O)[C@@H](O)[C@H](O[C@@H]6O[C@H](CO)[C@H](O)[C@H](O)[C@H]6O[C@@H]6O[C@@H](C)[C@H](O)[C@@H](O)[C@H]6O[C@@H]6OC[C@](O)(CO)[C@H]6O)[C@H]5O[C@@H]5O[C@H](CO)[C@H](O)[C@H](O)[C@H]5O)C(C)(C)C4CC[C@]21C)O[C@H]3O (stereo not given in full) | -24.8% [at 10.7 µM] (inactive) |  | 
27 | C=C1C(=O)OC2/C=C(\COC(C)=O)CC/C=C(\C=O)CC(OC(=O)CC(C)C)C12 (stereo not given) | 7.93% [at 33.1 µM] (inactive) |  | 
28 | CC(=O)O[C@@]12CO[C@@H]1C[C@H](O)[C@@]1(C)C(=O)[C@H](O)C3=C(C)[C@@H](OC(=O)[C@H](O)[C@@H](NC(=O)OC(C)(C)C)c4ccccc4)C[C@@](O)([C@@H](OC(=O)c4ccccc4)C12)C3(C)C (stereo not given in full) |  | inactive [at 33.1 µM] | 
29 | Cc1ccc(-c2cn3c4c(sc3n2)CCCC4)cc1 | 43% (inactive) |  | 
30 | C[C@@H](NC(=O)C(=O)c1c[nH]c2ccc([N+](=O)[O-])cc12)c1ccccc1 | 3.81% (inactive) |  | 
31 | CC1OC(=O)C[C@@H]2C(C(=O)O)=CO[C@@H](O[C@H]3O[C@H](CO)[C@@H](O)[C@H](O)[C@H]3O)[C@H]12 (stereo not given in full) | 46.8% [at 33.1 µM] (inactive) |  | 
32 | CC1(C)CCCC2(C)C1C(OC(=O)/C=C/C=C/C=O)C=C1COC(=O)C12O (stereo not given) | -16.4% [at 33.1 µM] (inactive) |  | 
33 | COc1ccccc1C(=O)Nc1cccc(NC(=O)c2cccc(C)c2)c1 | 26.8% (inactive) |  | 
34 | O=C(Nc1cccc([N+](=O)[O-])c1)c1cccc(S(=O)(=O)N2CCCCCC2)c1 |  | inactive | 
35 | CC(=O)O[C@@H]1C2=C(O)C(=O)[C@](C)(OC(C)=O)C(=O)C2=CO[C@@]12O[C@@H](C)CC[C@H]2OC(C)=O | -3.59% [at 33.1 µM] (inactive) |  | 
36 | OC1(CN2CCC(COc3noc4cccc(O[C@@H]5CCOC5)c34)CC2)CCOCC1 | -19.9% (inactive) |  | 
37 | Fc1ccc(N2CCCCC2)c(NC(=S)c2ccncc2)c1 |  | inactive | 
38 | O=C(CSc1nc2ccccc2c(=O)n1-c1ccccc1)Nc1ccc2c(c1)CCC2 | 7.97% (inactive) |  | 
39 | CC1=CC2/C=C(\C)CCC(O)C/C=C/C(=O)OC23C(=O)NC(CC(C)C)C3C1C (stereo not given) | 3.57% [at 33.1 µM] (inactive) |  | 
40 | CCOC(=O)N1CCC(N2CCC[C@@H](NC(=O)c3ccccc3C)C2)CC1 | 66.4% (inactive) |  | 
